Screening results: PubChem BioAssay, National Center for Advancing Translational Sciences (NCATS)
Pf growth 48h = P. falciparum growth inhibition at 48 hours (one generation); hit rate 5.9% among 310,000; Potency, µM (doses to about 28.7 µM), without a hit: at the highest dose activity change, negative = inhibition, usual class: inhibitors; AID 504832; P. falciparum luciferase growth in erythrocytes, 48 h; also: potency is read from the fitted curve at half-maximal effect; % is scaled to controls: 0 for no effect and ±100 for the full control effect
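Luminescence readout; reporter = integrated firefly luciferase in P. falciparum. RBC culture at 2% hematocrit, 0.1% parasitemia final, 37 C/5% CO2; decreased signal taken as growth inhibition.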
Pf growth 96h = P. falciparum growth inhibition at 96 hour, primary screen for plastid delayed-death inhibitors; P. falciparum luciferase reporter growth, 96 h; Potency, µM (top dose mostly 28.7 µM), for inactives: at the highest dose activity change, negative = inhibition, most hits filed as inhibitors; AID 504834; hit rate 6.9% among 320,000; also: potency is read from the fitted curve at half-maximal effect; % is scaled to controls: 0 for no effect and ±100 for the full control effect
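Two parasite generations (96 h, 37 C, 5% CO2) of compound exposure in infected erythrocytes (0.05% parasitemia, 2% hematocrit). Luciferase-reporter P. falciparum; decreased luminescence indicates inhibited growth, aimed at apicoplast-acting delayed death.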
LmPK inh = inhibitors of Leishmania mexicana pyruvate kinase; purified LmPK, Kinase-Glo ATP luminescence, 1 h; AID 1721; Q27686; Potency, µM (doses to about 57.5 µM), without a hit: at the highest dose activity change, negative = inhibition, most hits filed as inhibitors; hit rate 0.37% among 290,000; also: potency is read from the fitted curve at half-maximal effect; % is scaled to controls: 0 for no effect and ±100 for the full control effect
Target sequence (Q27686 whole entry, looked up): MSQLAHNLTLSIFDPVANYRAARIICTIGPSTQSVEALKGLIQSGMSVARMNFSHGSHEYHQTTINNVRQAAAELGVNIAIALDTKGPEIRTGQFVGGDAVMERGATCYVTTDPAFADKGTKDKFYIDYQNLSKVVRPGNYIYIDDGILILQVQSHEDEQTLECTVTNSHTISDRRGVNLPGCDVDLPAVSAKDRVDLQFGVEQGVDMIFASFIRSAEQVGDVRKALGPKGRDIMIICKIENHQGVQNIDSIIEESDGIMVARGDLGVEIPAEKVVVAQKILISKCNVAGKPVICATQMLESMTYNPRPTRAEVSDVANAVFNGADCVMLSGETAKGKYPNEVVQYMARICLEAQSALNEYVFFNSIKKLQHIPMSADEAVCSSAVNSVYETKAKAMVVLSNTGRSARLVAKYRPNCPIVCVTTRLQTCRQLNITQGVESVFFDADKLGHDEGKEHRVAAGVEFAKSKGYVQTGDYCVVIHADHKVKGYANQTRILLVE
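Screened at intermediate enzyme activity to detect both inhibitors and activators: LmPK at 0.1 nM, with a 0.5 nM enzyme column as activation reference. PEP 0.5 mM, ADP 0.1 mM; ATP detected by luminescence after 1 h.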
CHX counter = counter-screen hit for Shiga toxin inhibitors, cycloheximide | cell reporter, cycloheximide protein synthesis inhibition counterscreen | max response, % | hit rate 12% among 300,000; in the data active = max response mostly above about 13%, no sharp cut-off; inactive = mostly below about 14%; also: read at 38.3 µM for the half of the compounds with a filed dose; 0% is about no effect
Shiga inhibitor = blocks Shiga toxin action in Vero cells; Vero cells, Shiga toxin protein synthesis inhibition reporter; inhibition, % at 38.7 µM; hit rate 9.2% among 290,000; AID 2315; in the data active = inhibition mostly above about 28%, no sharp cut-off; inactive = mostly below about 43%; also: 0% is about no effect
Numbers without * were called inactive; ? = inconclusive; / = no result given; ! = a repeat was not active; [ ] = remark or other dose. Sampled rows, rich in hits. Any-hit rate of the full collection: about 22%. Unless noted, calls follow the shape of the dose curve; as a rule, active = well fitted inhibition curve with a large enough effect; inconclusive = small, poorly fitted or top-dose-only effect, or another doubt; inactive = no such curve, though single readings can be large or run the other way.

SMILES	Pf growth 48h	Pf growth 96h	LmPK inh	CHX counter	Shiga inhibitor
Cc1ccc(C(=O)NNC(=O)c2cccc(Br)c2)cc1	22.4%	?	-6.4%	9.0	10.7
COCC(=O)O[C@]1(CCN(C)CCCc2nc3ccccc3[nH]2)CCc2cc(F)ccc2[C@@H]1C(C)C	1.51µM*	2.39µM*	0.1%	-5.3	-10.8
CC(OC(=O)c1ccccc1Nc1ccc(SC(F)F)cc1)C(N)=O (stereo not given)	-11.6%	41.9%	-1.0%	-0.9	-5.0
Cc1ccc2c(C)c(C(=O)N(Cc3ccc(F)cc3)C3CCS(=O)(=O)C3)oc2c1 (stereo not given)	-13.6%	?	-10.7%	-6.4	-3.0
Cc1cc(C)c2nc(SCC(=O)N3CC(=O)Nc4ccccc43)c(C#N)cc2c1	13.1µM*	?	-1.0%	-1.9	-8.1
CC(C)(C)OC(=O)CN1C(=O)S/C(=C\c2ccc(-c3cccc(C(=O)O)c3)o2)C1=O	37.2%	-2.1%	15.8%	27.2*	118.2*
Cc1ccc(-c2csc(N3CCN(c4cc5c(cc4Cl)nc(-c4ccncc4)n5CCN4CCCCC4)CC3)n2)cc1	?	3.29µM*	-2.6%	-2.9	-2.1
Cc1cc(C(=O)c2ccc(Cl)cc2)c(NC(=O)CCl)s1	4.9%	-17.6%	1.4%	-3.1	-6.4
O=C(N/N=C/c1ccc(OC(=O)c2ccccc2)cc1)c1cccnc1	3.1%	?	-3.7%	-3.5	-7.2
Cc1csc(SCC(=O)NC(C)c2ccccc2)n1 (stereo not given)	2.8%	?	3.7%	18.6	36.3
COc1ccc(C2CC(c3ccc(Cl)cc3)Nc3nc(NC(=O)c4ccco4)nn32)cc1 (stereo not given)	9.28µM*	13.1%	6.4%	-3.3	8.5
COc1cc(C(=O)O[C@H]2C/C(C)=C/CC[C@]3(C)O[C@@H]3C(O)C2C(C)C)cc(OC)c1OC (stereo not given in full)	?	4.15µM*	8.6%	-4.4	-1.9
CCOC(=O)c1sc(=NC(=O)c2cccc(OC)c2)n(C)c1C	85.3%	1.8%	2.5%	36.4*	59.1*
O=C(Nc1nc2ccccc2s1)c1c(F)cccc1Cl	0.0%	-21.8%	-1.3%	37.6*	90.6*
CCCCNC(=O)N1CCN(Cc2cccc(F)c2)CC1	36.2%	?	-2.5%	-3.5	1.3
O=C(COC(=O)c1ccccc1C(=O)c1ccccc1)Nc1ccc(SC(F)F)cc1	17.9%	43.1%	-2.0%	20.1*	-2.3
CS(=O)(=O)N1CCc2cc(-c3csc(NC(=O)C(c4ccccc4)c4ccccc4)n3)ccc21	13.1µM*	/	-3.4%	-2.4	3.9
COc1cccc(CNC(=O)Cc2c(C(=O)O)[nH]c3ccccc23)c1	11.1%	/	2.8%	-1.3	-3.7
Cc1cccc(C)c1-n1c(C)cc(/C=N/NC(=O)CSc2ncccn2)c1C	?	0.0%	0.3%	5.6	-8.9
CSc1ccc(-c2nc(CSCC(=O)N3CCOCC3)c(C)o2)cc1	41.4%	?	-5.2%	26.9*	107.6*
CCCCc1c(C)nn(-c2nnc3c4ccccc4n(C)c3n2)c1C	-14.6%	-28.4%	1.3%	21.1*	48.5*
Cc1cc(Nc2ccccc2)nn1C(=O)c1ccc(Br)cc1	14.6%	/	0.3%	2.0	-6.6
Cc1ccc(Nc2nc(N)nc(CSC(=S)N3CCOCC3)n2)c(C)c1	63.4%	101.4%	1.1%	33.5*	71.7*
Oc1ccc(CNc2ccccc2F)c2cccnc12	1.47µM*	4.15µM*!	21.1%	-3.0	23.7
CC[n+]1c(/C=C(\C)OC)sc2ccccc21	33.5%	-29.0%	-4.5%	1.2	-2.9
SMILES	Pf growth 48h	Pf growth 96h	LmPK inh	CHX counter	Shiga inhibitor
CC(=O)c1ccc(C(=O)N2CCCC(Nc3ccccc3)C2)s1 (stereo not given)	-6.5%	9.1%	3.9%	2.0	-8.4
C=CCOc1cccc(C2C(C(=O)c3ccco3)=C(O)C(=O)N2Cc2cccnc2)c1 (stereo not given)	-1.6%	-12.3%	4.2%	9.5	45.1
CC(/C=C1\SC(=S)N(NC(=O)c2ccc(C)cc2)C1=O)=C\c1ccccc1	20.3%	8.3%	6.1%	-4.7	-10.8
Fc1cnc(Cl)nc1NC1CCCCC1	23.6%	4.65µM*	3.5%	0.4	-3.9
CN(c1ccc(OCC(=O)N2CCOCC2)cc1)S(=O)(=O)c1ccc(Cl)cc1	25.8%	?	-0.1%	6.4	11.0
CC(C)CCNC(=O)Cc1ccc(Nc2nc(=S)[nH]c3ccccc23)cc1	?	2.6%	3.2%	6.5	10.4
COc1ccc(SCc2noc(C(=O)NC(C)C)c2C(=O)O)cc1	40.1%	31.9%	-5.4%	-2.1	18.1
Oc1ccc(N2CCN(Cc3cc4c(cc3Br)OCCO4)CC2)cc1	11.7µM*	13.1µM*	?	-3.3	-1.7
OC(c1ccccc1)c1nc2ccccc2s1 (stereo not given)	/	-1.4%	6.1%	12.9	22.7
O=c1[nH]c(C2CCN(S(=O)(=O)c3ccccc3)CC2)nc2c1nnn2Cc1cccc(Cl)c1	?	4.8%	-1.8%	-0.9	15.3
Cc1cc(C(C)(C)C)cc(C)c1Cn1c2[n+](c3ccc(C(F)(F)F)cc31)CCCCC2	3.29µM*	?	-0.3%	-4.5	-5.6
Cn1c(=O)n(-c2cccc(Cl)c2)c(=O)c2c3c(sc21)COC(C)(C)C3	-16.5%	-16.5%	-3.9%	-3.7	-12.1
Clc1cncc(Cl)c1N/N=C/c1ccncc1	?	1.17µM*	-4.1%	-4.5	-9.9
COC(=O)C(NC(=O)c1cccnc1Cl)C(C)C (stereo not given)	70.3%	31.9%	1.6%	-2.9	-3.1
Cc1ccc(NC(=O)C2Oc3ccccc3OC2C)cc1 (stereo not given)	3.3%	124.9%	1.4%	15.0*	19.2
CC(C)(C)NC(=S)NC1CC1	8.4%	-9.3%	-3.8%	-2.5	15.1
O=C(c1cc(-c2ccc(F)cc2)on1)N1CCCCCC1	174.2%	14.7µM*	-3.4%	46.2*	114.8*
COc1cccc(OCc2cc(C(=O)NCc3ccc4c(c3)OCO4)no2)c1	19.8%	85.6%	0.2%	43.7*	47.9*
COc1ccc(OCc2csc(N)n2)cc1	403.4%	188.1%	3.7%	36.0*	85.7*
N#Cc1ccccc1COC(=O)c1ccc2c(c1)OCCO2	82.2%	59.0%	/	/	/
CCOC(=O)Cn1nc(-c2ccccc2)c2cnc3ccc(CC)cc3c21	?	?	4.2%	6.6	9.0
CC1CN(c2nnc(NC(=O)c3ccccc3)s2)CC(C)O1 (stereo not given)	20.0%	42.2%	-0.7%	23.2	62.1*
N#Cc1c(N2CCOCC2)nsc1-c1ccccc1	69.1%	91.0%	-1.3%	40.1*	75.2*
CC(C)(C)NC(=O)C(c1ccc(F)cc1)N(C(=O)CCC(=O)Nc1ccccn1)C1CCCC1 (stereo not given)	?	-14.6%	-0.7%	-1.9	-2.5
O=C(/C=C/c1ccccc1)NC(=S)NNC(=O)Cc1cccs1	-69.5%	2.7%	3.9%	9.1	13.3
CC1(C)Oc2ccc(C(=O)NNC(=O)Nc3ccccc3)cc2NC1=O	8.1%	29.9%	-0.1%	-2.4	-9.2
COc1ccc2oc(C(=O)Nc3ccc(C)cn3)c(C)c2c1	105.3%	89.4%	/	/	/
CCOC(=O)C1CCCN(C(=O)C(=O)Nc2ccc3nc4n(c(=O)c3c2)CCCCC4)C1 (stereo not given)	?	81.2%	-4.3%	-3.3	-3.7
